For this assay, the system named is Plasmodium falciparum NF54 gametocytes. Nature of the assay: viability index relative to DMSO control (fraction); higher = less gametocyte killing. As to conditions: 12.5 µM, incubation time: 72 h. In outline:
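P. falciparum NF54 gametocytes at stages I–V were treated with compound at 12.5 µM for 72 hr at 37°C under low oxygen in serum-containing medium (0.50% gametocytemia, 1.25% hematocrit), then stained with MitoTracker Red CMXRos and imaged in serum-free medium containing 500 nM dye. The viability index is the gametocyte particle count divided by the plate mean of solvent-only wells.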

The mark [1] stands for this setting: gametocyte stage: Stage I viability index.
Where [2] appears, read: gametocyte stage: Stage II viability index.
[3] abbreviates: gametocyte stage: Stage III viability index.
[4] abbreviates: gametocyte stage: Stage IV viability index.
Setting [5] is: gametocyte stage: Stage V viability index.

For `CCOC(=O)c1cnc2ccc(Cl)cc2c1NCCCN(C)C`, the viability index is 0.309 under setting [1]; 0.59 under setting [2]; 0.989 under setting [3]; 1.03 under setting [4]; 0.844 under setting [5].
For `CCOc1c(Br)cc(C2C(C(=O)OC)=CN(C)C=C2C(=O)OC)cc1OC` the same measures were 0.344, 0.243, 0.353, 0.38 and 0.649.
For `CC(C)(C)CC(C)(C)NCC(O)COc1ccc(Cl)cc1Cl` (stereo not given) the same measures were 0.0309, 0.0309, 0.0665, 0.188 and 0.11.
In the same order, the values of `N#Cc1nc(Cc2cccc3ccccc23)oc1N1CCN(C(c2ccccc2)c2ccccc2)CC1` are 1.12, 0.93, 1.23, 0.968 and 1.16.
For `CC(NCc1ccccc1)c1cc(Cl)ccc1O` (stereo not given), the viability index by setting is: under setting [1], 0.0221; under setting [2], 0.121; under setting [3], 0.44; under setting [4], 0.574; under setting [5], 0.923.
In the same order, the values of `Cc1c(C)n(CC(O)CNC2CCCCC2C)c2ccccc12` (stereo not given) are 0.0939, 0.217, 0.644, 0.766 and 0.923.
`COc1ccc(-n2ccnc2SCC(=O)Nc2cc(C)ccc2C)c(OC)c1` registered a viability index under setting [1] of 1.07; a viability index under setting [2] of 0.949; a viability index under setting [3] of 0.975; a viability index under setting [4] of 0.939; a viability index under setting [5] of 0.989.
Molecule `Clc1ccc2[nH]c3c(NCCCN4CCOCC4)ncnc3c2c1` had a viability index under setting [1] of 0.0298; a viability index under setting [2] of 0.444; a viability index under setting [3] of 0.979; a viability index under setting [4] of 0.918; a viability index under setting [5] of 0.813.
As to `COc1ccc(-c2nc(N3CCN(C(=O)C4CCCCC4)CC3)c3c4c(sc3n2)CCCC4)cc1`, the viability index runs as follows: under setting [1], 1.05; under setting [2], 0.922; under setting [3], 1.06; under setting [4], 0.915; under setting [5], 0.779.
In the same order, the values of `O=C(O)C1Cc2c([nH]c3ccccc23)C(c2ccc(Cl)cc2Cl)N1` (stereo not given) are 1.04, 0.891, 1.08, 1.05 and 0.967.
In the same order, the values of `COc1ccc(CCN2C(=O)c3[nH]nc(-c4cc(Cl)c(C)cc4O)c3C2c2ccccc2F)cc1` (stereo not given) are 0.083, 0.29, 0.6, 0.665 and 0.675.
In the same order, the values of `O=C(NCc1ccco1)C1CCN(S(=O)(=O)c2ccc(Br)cc2)CC1` are 0.938, 0.983, 0.99, 0.824 and 0.945.
Regarding `CCCc1c(CC)c(=N)c2ccccc2n1C`, the viability index reads like this: under setting [1], 0.815; under setting [2], 0.952; under setting [3], 1.09; under setting [4], 0.951; under setting [5], 1.1.
In the same order, the values of `CC1CCN(Cc2c(O)ccc3cc(-c4nc5ccccc5s4)c(=O)oc23)CC1` are 0.706, 0.705, 0.925, 0.864 and 1.
In the same order, the values of `CCOC(=O)c1cnc2c(C)cc(C)cc2c1Nc1ccc(OC)c(OC)c1` are 1.09, 0.998, 1.19, 0.845 and 0.978.
In the same order, the values of `OC(CNC1CCCC1)Cn1c2ccccc2c2ccccc21` (stereo not given) are 0.0475, 0.0783, 0.181, 0.286 and 0.22.
Turning to `CCOc1ccc(C=Cc2nc(=O)c3ccccc3o2)cc1`, the viability index was found to be 0.549 under setting [1]; 0.836 under setting [2]; 0.85 under setting [3]; 0.805 under setting [4]; 0.67 under setting [5].
On to `COc1cccc(-c2nn(C)c3sc(C(=O)NCCN4CCN(c5ccccc5F)CC4)cc23)c1`, for which the viability index by setting is: under setting [1], 0.0431; under setting [2], 0.436; under setting [3], 0.777; under setting [4], 0.836; under setting [5], 0.835.
In the same order, the values of `CCN(CC)CCNc1ccnc2cc(Cl)ccc12` are 0.0376, 0.295, 0.789, 0.726 and 0.626.
In the same order, the values of `O=C(Nc1ccc(F)c(Cl)c1)Nc1ccc(Cl)c(Cl)c1` are 0.0409, 0.0309, 0.0835, 0.17 and 0.165.
For `CCn1c(SCC(=O)Nc2cc(C(F)(F)F)ccc2Cl)nc2ccccc2c1=O` the same measures were 0.787, 0.953, 1.17, 1.14 and 1.03.
On to `O=C(NCC(c1ccsc1)N1CCCCCC1)c1ccc(C(F)(F)F)cc1` (stereo not given), for which the viability index reads like this: under setting [1], 0.653; under setting [2], 0.881; under setting [3], 0.843; under setting [4], 0.9; under setting [5], 0.725.
For `O=C(NC1CCN(Cc2ccccc2)CC1)c1cc(-c2cccnc2)nc2ccc(Cl)cc12` the same measures were 0.53, 0.609, 0.989, 1.18 and 0.725.
In the same order, the values of `Cc1ccc(-c2cc3c(nn2)-c2ccccc2C3=O)cc1` are 0.61, 0.871, 0.74, 0.897 and 1.05.
In the same order, the values of `CC(C)(C)C(=O)Nc1ccc(C(=O)Nc2cccc(-c3nc4ccccc4[nH]3)c2)cc1` are 0.111, 0.592, 0.694, 0.833 and 0.604.
In the case of `CCCCc1c(C)nc2c(OC)cccc2c1O`, the viability index is 1.07 under setting [1]; 0.942 under setting [2]; 1.03 under setting [3]; 0.954 under setting [4]; 1.1 under setting [5].
For `CC(=O)NCCc1nc2ccccc2n1Cc1ccc(C(C)C)cc1` the same measures were 0.788, 0.671, 0.883, 0.891 and 0.813.
In the same order, the values of `CCOc1ccc(Nc2c3ccccc3nc3ccccc23)cc1` are 0.0245, 0.165, 0.444, 0.351 and 0.584.
In the same order, the values of `COc1ccc2c(c1)OC(O)(C(F)(F)C(F)(F)F)CC2=O` (stereo not given) are 0.676, 0.929, 1.15, 0.97 and 1.11.
In turn, `Cc1cc(NC(=O)c2ccc(-c3ccccc3)cc2)no1` returned a viability index under setting [1] of 0.759; a viability index under setting [2] of 0.877; a viability index under setting [3] of 0.901; a viability index under setting [4] of 0.836; a viability index under setting [5] of 0.681.

Values taken from the supplement of paper PMC4723716.
